Several values for one entry are separate records, joined by “and”; a condition that tells them apart may be missing. Equal entries are not always repeated. About 2,000 (36%) of roughly 5,500 compounds were called active. Not shown: some 18% with an inconclusive outcome. No stated cut-off is given here; in the data, active means normalized growth mostly below about 0.91 (no sharp cut-off); inconclusive means no clear call, values can overlap the other calls; inactive means mostly above about 0.92. Some of the results follow.
Test: chemical genetic growth profiling, strain panel (AID 1159580);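 further: tested at 20 µM; growth read once vehicle control cultures reached saturation at 30 °C; 1 = growth at the plate median or of vehicle wells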
Settings: S. cerevisiae deletion strains, growth OD
[1] = locus YGR229C, strain SMI1, stronger effect = lower value
[2] = locus YMR307W, strain GAS1, stronger effect = lower value
[3] = locus YNL322C, strain KRE1, stronger effect = lower value

Measured: normalized growth

C=C/C(C)=C/[C@@]1(C)SC(=O)C(C)=C1O
inactive: locus YAL040C, strain CLN3, stronger effect = lower value 0.998 | locus YCL061C, strain MRC1 (second series), stronger effect = lower value 1 | locus YDR150W, strain NUM1, stronger effect = lower value 1.01 | locus YDR363W, strain ESC2, stronger effect = lower value 1.02 | locus YER002W, strain NOP16, stronger effect = lower value 0.986 | locus YGR078C, strain PAC10, stronger effect = lower value 1.01 | [1] 1.01 | locus YJR075W, strain HOC1, stronger effect = lower value 1 | [2] 0.998 | locus YNL175C, strain NOP13, stronger effect = lower value 0.996 | locus YNL197C, strain WHI3, stronger effect = lower value 1 | locus YNL224C, strain SQS1, stronger effect = lower value 1 | [3] 0.999 | locus YOR083W, strain WHI5 (second series), stronger effect = lower value 0.999

C/C1=C/CC(C)(C)/C=C/C/C(C)=C/CC1
0.85 (active) and 1.03 (inactive): locus YHR030C, strain SLT2, stronger effect = lower value
active: locus YDL074C, strain BRE1, stronger effect = lower value 0.769 | locus YDR162C, strain NBP2, stronger effect = lower value 0.611 | [1] 0.389 | locus YLR039C, strain RIC1, stronger effect = lower value 0.651 | [2] 0.536 | locus YOR184W, strain ser1, stronger effect = lower value 0.865 | locus YPL055C, strain LGE1, stronger effect = lower value 0.76
inactive: locus YAL021C, strain ccr4, stronger effect = lower value 1.04 | locus YAL026C, strain drs2, stronger effect = lower value 0.983 | locus YAL030W, strain snc1, stronger effect = lower value 0.99 | locus YBL061C, strain skt5, stronger effect = lower value 0.985 | locus YBR009C, strain hhf1, stronger effect = lower value 0.983 | locus YBR021W, strain FUR4, stronger effect = lower value 0.95 | locus YBR023C, strain chs3, stronger effect = lower value 0.99 | locus YBR171W, strain sec66, stronger effect = lower value 0.953 | locus YBR229C, strain ROT2, stronger effect = lower value 1.03 | locus YBR231C, strain swc5, stronger effect = lower value 0.977 | locus YBR279W, strain paf1, stronger effect = lower value 0.999 | locus YCL011C, strain gbp2, stronger effect = lower value 1.02 | locus YCL016C, strain dcc1, stronger effect = lower value 1.01 | locus YCL029C, strain bik1, stronger effect = lower value 1.03 | locus YCL061C, strain MRC1, stronger effect = lower value 0.988 | locus YCL069W, strain vba3, stronger effect = lower value 0.991 | locus YCR088W, strain abp1, stronger effect = lower value 0.981 | locus YDL005C, strain med2, stronger effect = lower value 0.966 | locus YDL035C, strain GPR1, stronger effect = lower value 0.91 | locus YDL040C, strain nat1, stronger effect = lower value 0.987 | locus YDL101C, strain DUN1, stronger effect = lower value 1.01 | locus YDL185W, strain tfp1, stronger effect = lower value 1 | locus YDL192W, strain arf1, stronger effect = lower value 0.988 | locus YDR001C, strain nth1, stronger effect = lower value 0.985 | locus YDR069C, strain doa4, stronger effect = lower value 0.989 | locus YDR101C, strain arx1, stronger effect = lower value 0.991 | locus YDR137W, strain rgp1, stronger effect = lower value 0.973 | locus YDR159W, strain sac3, stronger effect = lower value 0.975 | locus YDR195W, strain ref2 0.951 | locus YDR297W, strain sur2, stronger effect = lower value 0.988 | locus YDR318W, strain mcm21, stronger effect = lower value 1.01 | locus YDR334W, strain swr1, stronger effect = lower value 0.981 | locus YDR335W, strain msn5, stronger effect = lower value 0.998 | locus YDR388W, stronger effect = lower value 0.998 | locus YDR392W, strain spt3, stronger effect = lower value 0.961 | locus YDR502C, strain sam2, stronger effect = lower value 0.983 | locus YEL003W, strain gim4, stronger effect = lower value 0.983 | locus YEL037C, strain rad23, stronger effect = lower value 0.984 | locus YEL061C, strain CIN8 (second series), stronger effect = lower value 0.982 | locus YEL061C, strain CIN8, stronger effect = lower value 0.988 | locus YER015W, strain faa2, stronger effect = lower value 1 | locus YER016W, strain bim1, stronger effect = lower value 0.987 | locus YER110C, stronger effect = lower value 1.01 | locus YER111C, strain swi4, stronger effect = lower value 0.968 | locus YER155C, strain BEM2 (second series), stronger effect = lower value 1.01 | locus YER155C, strain BEM2, stronger effect = lower value 1 | locus YER167W, strain BCK2, stronger effect = lower value 0.98 | locus YFR010W, strain ubp6, stronger effect = lower value 0.978 | locus YGL078C, strain dbp3, stronger effect = lower value 0.985 | locus YGL086W, strain mad1, stronger effect = lower value 1 | locus YGL167C, strain pmr1, stronger effect = lower value 0.977 | locus YGL173C, strain kem1, stronger effect = lower value 0.96 | locus YGL227W, strain vid30, stronger effect = lower value 0.978 | locus YGL240W, strain doc1, stronger effect = lower value 0.956 | locus YGL248W, strain PDE1, stronger effect = lower value 1.01 | locus YGL253W, strain hxk2, stronger effect = lower value 0.957 | locus YGR135W, strain pre9, stronger effect = lower value 0.967 | locus YGR252W, strain gcn5, stronger effect = lower value 1.01 | locus YHR013C, strain ard1, stronger effect = lower value 1 | locus YHR027C, strain rpn1, stronger effect = lower value 0.97 | locus YHR079C, strain IRE1 (second series), stronger effect = lower value 1.01 | locus YHR079C, strain IRE1, stronger effect = lower value 1.02 | locus YHR094C, strain hxt1, stronger effect = lower value 1.01 | locus YHR129C, strain ARP1, stronger effect = lower value 1.01 | locus YHR142W, strain chs7, stronger effect = lower value 1 | locus YHR200W, strain rpn10, stronger effect = lower value 1.01 | locus YIL066C, strain RNR3, stronger effect = lower value 1.01 | locus YIL073C, strain SPO22, stronger effect = lower value 0.95 | locus YIL125W, strain kgd1, stronger effect = lower value 0.991 | locus YIR030C, strain dcg1, stronger effect = lower value 1 | locus YJL092W, strain hpr5, stronger effect = lower value 0.988 | locus YJL095W, strain BCK1 (second series), stronger effect = lower value 1 | locus YJL095W, strain BCK1, stronger effect = lower value 0.831 and 1.06 | locus YJL115W, strain asf1, stronger effect = lower value 0.988 | locus YJL129C, strain trk1, stronger effect = lower value 0.981 | locus YJL134W, strain LCB3, stronger effect = lower value 1 | locus YJL154C, strain vps35, stronger effect = lower value 0.981 | locus YJL164C, strain tpk1, stronger effect = lower value 1.01 | locus YJL166W, strain qcr8, stronger effect = lower value 0.985 | locus YJL168C, strain set2, stronger effect = lower value 1.02 | locus YJL187C, strain SWE1 (second series), stronger effect = lower value 0.976 | locus YJR043C, strain POL32, stronger effect = lower value 0.964 | locus YJR066W, strain TOR1, stronger effect = lower value 0.986 | locus YKL009W, strain mrt4, stronger effect = lower value 0.962 | locus YKL068W, stronger effect = lower value 0.991 | locus YKL085W, strain MDH1 (second series), stronger effect = lower value 0.963 | locus YKL085W, strain MDH1, stronger effect = lower value 0.963 | locus YKL160W, strain elf1, stronger effect = lower value 1.02 | locus YKR001C, strain vps1, stronger effect = lower value 0.98 | locus YKR026C, strain gcn3, stronger effect = lower value 0.983 | locus YKR091W, strain srl3, stronger effect = lower value 0.987 | locus YLL001W, strain dnm1, stronger effect = lower value 1 | locus YLL026W, stronger effect = lower value 0.99 | locus YLL041C, strain sdh2, stronger effect = lower value 0.998 | locus YLR027C, strain aat2, stronger effect = lower value 1.01 | locus YLR058C, strain SHM2, stronger effect = lower value 1.01 | locus YLR102C, strain apc9, stronger effect = lower value 1.01 | locus YLR113W, strain HOG1, stronger effect = lower value 1.02 | locus YLR221C, strain rsa3, stronger effect = lower value 0.961 | locus YLR258W, strain gsy2, stronger effect = lower value 0.998 | locus YLR262C, strain YPT6 (second series), stronger effect = lower value 0.994 | locus YLR262C, strain YPT6, stronger effect = lower value 0.789 | locus YLR268W, strain sec22, stronger effect = lower value 1 | locus YLR320W, strain mms22, stronger effect = lower value 0.968 | locus YLR330W, strain CHS5, stronger effect = lower value 0.974 | locus YLR342W, strain FKS1 (second series), stronger effect = lower value 0.986 | locus YLR342W, strain FKS1, stronger effect = lower value 0.989 | locus YLR357W, strain rsc2, stronger effect = lower value 0.968 | locus YLR370C, strain arc18, stronger effect = lower value 1.01 | locus YLR371W, strain rom2, stronger effect = lower value 0.998 | locus YLR384C, strain iki3, stronger effect = lower value 0.984 | locus YLR418C, strain cdc73, stronger effect = lower value 0.929 | locus YML016C, strain PPZ1, stronger effect = lower value 1.04 | locus YML032C, strain rad52, stronger effect = lower value 0.99 | locus YML120C, strain ndi1, stronger effect = lower value 1 | locus YML124C, strain tub3, stronger effect = lower value 1.01 | locus YMR058W, strain fet3, stronger effect = lower value 0.992 | locus YMR078C, strain ctf18, stronger effect = lower value 1.01 | locus YMR125W, strain sto1, stronger effect = lower value 1.01 | locus YMR129W, stronger effect = lower value 0.992 | locus YMR205C, strain PFK2, stronger effect = lower value 0.994 | locus YMR223W, strain ubp8, stronger effect = lower value 1 | locus YMR231W, strain pep5, stronger effect = lower value 0.966 | locus YNL067W, strain RPL9B, stronger effect = lower value 0.869 | locus YNL071W, strain lat1, stronger effect = lower value 0.998 | locus YNL183C, strain NPR1, stronger effect = lower value 0.995 | locus YNL209W, strain ssb2, stronger effect = lower value 1 | locus YNL233W, strain BNI4, stronger effect = lower value 0.96 | locus YNL250W, strain rad50, stronger effect = lower value 0.973 | locus YNL271C, strain bni1, stronger effect = lower value 0.998 | locus YNL298W, strain CLA4, stronger effect = lower value 0.989 | locus YNL307C, strain MCK1, stronger effect = lower value 1.02 | locus YNL322C, strain KRE1 (second series), stronger effect = lower value 0.979 | [3] 0.973 | locus YNR049C, strain mso1, stronger effect = lower value 0.976 | locus YNR052C, strain pop2, stronger effect = lower value 0.964 | locus YOL006C, strain TOP1, stronger effect = lower value 0.917 | locus YOL012C, strain htz1 1.09 | locus YOL147C, strain pex11, stronger effect = lower value 1.02 | locus YOR001W, strain rrp6, stronger effect = lower value 0.944 | locus YOR061W, strain CKA2, stronger effect = lower value 1.03 | locus YOR069W, strain VPS5, stronger effect = lower value 1.02 | locus YOR070C, strain gyp1, stronger effect = lower value 0.983 | locus YOR080W, strain dia2, stronger effect = lower value 0.969 | locus YOR083W, strain WHI5, stronger effect = lower value 1.02 | locus YOR106W, strain vam3, stronger effect = lower value 0.995 | locus YOR136W, strain idh2, stronger effect = lower value 0.995 | locus YOR144C, strain elg1, stronger effect = lower value 1.01 | locus YOR231W, strain MKK1, stronger effect = lower value 1.02 | locus YOR265W, strain rbl2, stronger effect = lower value 0.997 | locus YOR270C, strain vph1, stronger effect = lower value 0.932 | locus YOR290C, strain snf2, stronger effect = lower value 0.995 | locus YOR316C, strain cot1, stronger effect = lower value 1.01 | locus YPL051W, strain arl3, stronger effect = lower value 0.991 | locus YPL078C, strain atp4, stronger effect = lower value 1.01 | locus YPL106C, strain sse1, stronger effect = lower value 1.03 | locus YPL240C, strain hsp82, stronger effect = lower value 1.02 | locus YPL241C, strain CIN2, stronger effect = lower value 1.02 | locus YPL256C, strain CLN2, stronger effect = lower value 1.06 | locus YPR119W, strain clb2, stronger effect = lower value 1.01 | locus YPR141C, strain kar3, stronger effect = lower value 1 | locus YPR163C, strain tif3, stronger effect = lower value 1.01 | locus YPR167C, strain met16, stronger effect = lower value 1.01 | strain wtn01, stronger effect = lower value 0.993
